G9a block: blocks human histone lysine methyltransferase G9a; Q96KQ7; G9a H3K9 monomethylation, AlphaScreen, 2 h; Potency, µM (doses to about 102 µM), without a hit: at the top dose activity, negative = inhibition, hits mostly inhibitors; 350,000 compounds, 8.8% hits; further: on the % scale 0 is the no-effect control and ±100 the full control effect; nearly all actives have a fitted effect of over 75% in size
Target sequence (Q96KQ7 913-1193 limits assumed): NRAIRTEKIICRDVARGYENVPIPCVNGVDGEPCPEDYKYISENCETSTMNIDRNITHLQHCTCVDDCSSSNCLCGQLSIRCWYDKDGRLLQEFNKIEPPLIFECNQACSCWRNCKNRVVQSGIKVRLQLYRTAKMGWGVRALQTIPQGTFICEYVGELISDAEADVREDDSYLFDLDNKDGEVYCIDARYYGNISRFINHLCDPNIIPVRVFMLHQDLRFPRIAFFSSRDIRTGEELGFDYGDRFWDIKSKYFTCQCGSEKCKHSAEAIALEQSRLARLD
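Using a bead-based AlphaScreen, monomethylated H3K9 product from 2 h room-temperature reactions (G9a 20 nM, peptide 500 nM, SAM 20 uM) was detected with 0.5 ug/mL rabbit anti-H3K9me1 antibody.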
BAZ2B inh: BAZ2B (human) inhibition; Q9UIF8; AlphaScreen BAZ2B-H3K14Ac peptide displacement; Potency, µM (doses to about 114 µM), for the others: at the highest dose activity change, negative = inhibition, actives largely listed as inhibitors; 360,000 compounds, 4.4% hits; AID 504333; further: on the % scale 0 is the no-effect control and ±100 the full control effect; nearly all actives have a fitted effect of over 60% in size
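Multi-concentration screen (max 110 uM) measuring displacement of acetylated histone H3 peptide from BAZ2B by AlphaScreen, using 50 nM protein, 50 nM peptide and 10 ug/mL streptavidin donor plus Ni-chelate acceptor beads.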
L3MBTL1 block: L3MBTL1 (human) inhibition; Potency, µM (titrated, usually from 57.1 µM), for inactives: at the top dose activity, negative = inhibition, actives largely listed as inhibitors; Q9Y468; 230,000 compounds, 0.66% hits; AlphaScreen L3MBTL1–H3K9me1 peptide binding; further: on the % scale 0 is the no-effect control and ±100 the full control effect; nearly all actives have a fitted effect of over 60% in size
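Displacement of a biotinylated histone H3(1-15) peptide monomethylated at Lys9 (75 nM) from L3MBTL1 (50 nM) was measured by AlphaScreen after a 30 min room-temperature compound incubation; cefsulodin titration served as intraplate control.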
Sfp PPTase inh: Sfp phosphopantetheinyl transferase inhibition; Biochemical Sfp PPTase activity, qHTS; Potency, µM, inactives show largest response in the series, negative = inhibition, actives largely listed as inhibitors; 310,000 compounds, 3.5% hits;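 further: the enzyme is Sfp with the accession as filed and its product quenches rhodamine fluorescence; 0% = enzyme reaction without inhibitor and -100% = no enzyme wells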
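After 15 min at room temperature with compound, 15 nM Sfp received 5 uM rhodamine-CoA plus 12.5 uM BHQ-2-ybbR (50 mM Hepes pH 7.6, 10 mM MgCl2). Rate came from the fluorescence difference over 30 min, ex 525/em 598 nm.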
HP1b chromo inh: inhibitors of HP1-beta chromodomain binding to methylated histone tails. P83916. AlphaScreen HP1-beta / biotin-H3K9me3 peptide binding. Potency, µM (doses to about 114 µM), for the others: top-dose activity change, negative = inhibition, most hits filed as inhibitors. 390,000 compounds, 0.56% hits. AID 540317; further: nearly all actives have a fitted effect of over 70% in size
Target sequence (P83916 whole entry, looked up): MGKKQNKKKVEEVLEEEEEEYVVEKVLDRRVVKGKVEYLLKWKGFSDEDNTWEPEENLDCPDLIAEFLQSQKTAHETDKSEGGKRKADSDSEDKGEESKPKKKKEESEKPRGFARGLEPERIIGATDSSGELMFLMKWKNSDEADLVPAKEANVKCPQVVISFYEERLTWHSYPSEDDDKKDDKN
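Compound inhibition of the preformed complex between 50 nM HP1-beta and 50 nM biotinylated H3K9me3 peptide was read by AlphaScreen. Buffer was PBS pH 7.4 with 0.01% Tween-20. Incubations ran 30 min at room temperature, with 10 ug/mL donor/acceptor beads.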
JMJD2A Tudor: inhibitors of human JMJD2A Tudor domain; O75164; AlphaScreen JMJD2A-Tudor / H3K4me3 peptide binding; Potency, µM (titrated, usually from 114 µM), inactives show top-dose activity change, negative = inhibition, hits mostly inhibitors; 390,000 compounds, 4.4% hits; further: on the % scale 0 is the no-effect control and ±100 the full control effect; nearly all actives have a fitted effect of over 50% in size
* marks the source's active call; other numbers are inactive results; ? = inconclusive; / = not tested or not shown; [ ] = dose if it differs, or a comment. Hits are enriched below; roughly 12% of the tested compounds scored in any of these assays. The call rests on the fitted dose curve; in most records, active means well fitted curve in the direction sought with a large enough effect; inconclusive means small, poorly fitted or top-dose-only effect, or another doubt; inactive means no such curve, though single readings can be large; an effect the other way counts as inactive or inconclusive. Potency means the concentration at half of the fitted maximal effect.

SMILES | G9a block | BAZ2B inh | L3MBTL1 block | Sfp PPTase inh | HP1b chromo inh | JMJD2A Tudor
O=C(N/N=C\c1ccc(Br)o1)C1COc2ccccc2O1 (stereo unspecified) | ? | 50µM* | -1% | -1% | ? | 40µM*
CN1CCN(c2ccccc2NC(=O)c2ccc(N3CCCC3)c([N+](=O)[O-])c2)CC1 | 50µM* | ? | -12% | 10% | ? | 56µM*
Nc1nc(N)c2[nH]cnc2n1 | / | / | / | / | 71% | -7%
O=C(Cc1ccccc1)Nc1sc2c(c1C(=O)Nc1ccc(Br)cc1)CCCC2 | -36%[59 µM] | 4% | / | / | 34% | -12%
CC(=O)NN1C(=O)/C(=C/c2ccc(C(C)C)cc2)SC1=S | -21%[59 µM] | 45µM* | -15% | -13% | ? | -35%
Cc1nc2ccccn2c1-c1ccnc(=S)[nH]1 | 10µM* | -30% | 4% | 10µM* | 40% | -24%
O=C(CCS(=O)(=O)c1ccccc1)Nc1ccc(N2CCOCC2)cc1 | 56µM* | -26% | -4% | 8% | 7% | -26%
Cc1nn(-c2ccccc2)c2[nH]c(=O)c(CNc3ccc4c(c3)OCCO4)cc12 | 11µM* | 35µM* | -19% | 22% | -36% | ?
CCN1C(=O)/C(=C\c2ccc(-c3ccc([N+](=O)[O-])cc3OC)o2)SC1=Nc1cccc(C(=O)O)c1 | 11µM* | 50µM* | ? | 25µM* | 28µM* | 56µM*
Cn1nc(Cc2n[nH]c(=S)n2C)c2ccccc2c1=O | / | 1% | / | 2% | 32% | 4µM*
Cc1ccc(Nc2nc(-c3ccc(O)c(O)c3)cs2)nc1 | 16µM* | 40µM* | -7% | 35µM* | ? | 32µM*
COc1cc(C#N)ccc1OC(=O)C1CCN(C(=O)c2ccc(F)cc2)CC1 | -21%[12.7 µM] | 6% | 4% | / | 26% | 10%
COc1ccccc1-c1nn2c(C(F)(F)F)nnc2s1 | -13% | -4% | -3% | 16% | 22% | -6%
Cc1cccc(Nc2nc(N)nc(CN3CCN(c4ccccc4F)CC3)n2)c1 | / | / | / | / | -17% | 45µM*
Cn1cccc1C(=O)N1CCC2(CC1)CCN(C(c1ccccc1)c1ccccc1)CC2 | -2%[12.7 µM] | / | / | 20% | / | /
Cc1ccsc1C(=O)N1CCCC(CCC(=O)NCc2ccccc2F)C1 (stereo unspecified) | -11% | 7% | 5% | -8% | 46% | -3%
COCCN=C1Sc2nc3cc4c(cc3cc2CN1CC1CCCO1)OCO4 (stereo unspecified) | 3%[0.501 µM] | 5% | 14% | 1% | 36% | -9%
O=C(N/N=C/c1cn(-c2ccccc2)nc1-c1cccs1)c1ccccc1F | -13%[59 µM] | -5% | -4% | -1% | 15% | -32%
CCC(CO)Oc1cc(NCc2cccc(C)c2)c2ncn(C(C)C)c2c1 (stereo unspecified) | / | / | -8% | / | 30% | ?
CCNc1c(C(=O)O)ccc2c1C(=O)c1ccccc1C2=O | ? | 35µM* | -6% | -2% | -30% | -27%
O=C(Nc1ccccc1F)c1ccc2ncsc2c1 | 45µM* | 7% | / | -12% | 47% | -10%
CC(=O)/C(=N\Nc1ccccc1)Sc1nnc(-c2ccccc2)n1-c1ccccc1 | 10µM* | -11% | 6% | -27% | 52% | 32µM*
O=c1[nH]c(Nc2ccccn2)cc2ccccc12 | / | / | / | / | 28% | -4%
CC(C)Oc1cccc(C2CC(=O)Nc3cc4c(cc32)OCO4)c1 (stereo unspecified) | ? | ? | / | / | -13% | ?
COc1ccc(CCNC(=O)CSc2n[nH]c(N)n2)cc1OC | 24% | 6% | / | 18% | 8% | -15%
SMILES | G9a block | BAZ2B inh | L3MBTL1 block | Sfp PPTase inh | HP1b chromo inh | JMJD2A Tudor
Cc1nc(N2CCN(S(=O)(=O)c3ccccc3C#N)CC2)c2c(-c3cccs3)csc2n1 | -19% | / | -5% | 12% | 8%[57 µM] | -31%
Cc1ccc(-c2[nH]c3cc(C(=O)NCCCn4ccnc4)ccc3c(=O)c2O)cc1 | 19%[59 µM] | 56µM* | / | 8% | 37% | -35%
S=C(NCc1ccccc1)NCc1cccc(Cl)c1 | 42% | 3% | / | 14% | 35% | 4%
Clc1ccccc1OCCCn1ccnc1 | 25µM* | 79µM* | -6% | -6% | ? | 18µM*
O=c1[nH]cnc2c1nc(Cl)n2C1OC(CO)C(O)C1O (stereo unspecified) | / | / | / | 3% | / | /
CCCC(=O)Nc1nnc(S(=O)(=O)N2CCCC2)s1 | / | -1% | 4% | 7% | 48% | -6%
CCOC(=O)c1c(NC(=O)COc2ccc(Cl)cc2C)sc2c1CCCCC2 | 6.3µM* | -6% | / | / | ? | -20%
O=C(Nc1ccc2c(c1)N(C1CCCC1)C(=O)c1ccccc1S2)c1ccccc1 | -12%[59 µM] | -12% | / | / | 21% | -27%
COc1ccc(NC(=O)c2ccc(-c3ccccc3Cl)o2)cc1 | 79µM* | -4% | 11% | 17% | 28% | -7%
COC(=O)c1ccccc1-c1c2ccc(=N)cc-2oc2cc(N)ccc12 | -10%[12.7 µM] | 11% | 17% | / | 29%[57 µM] | -32%
CCCC(=O)Nc1nc(-c2ccc(Cl)s2)cs1 | 15% | 2% | -14% | 11% | 44% | -9%
COc1cccc(NC(=O)CN(C)CC(=O)Nc2ccc(Cl)cc2[N+](=O)[O-])c1 | 40µM* | 50µM* | -10% | -34% | ? | ?
CCOC(=S)NC(=O)c1sc2ccccc2c1Cl | 28%[0.501 µM] | -28%[57.1 µM] | -7% | 45µM* | -17% | -23%
CCOC(=O)C1=C(CN2CCN(c3ccc(Cl)cc3)CC2)NC(=O)NC1c1ccc(F)cc1 (stereo unspecified) | -6%[59 µM] | -4% | / | / | -15% | ?
